Only some compounds are listed: those with a hit (about 18% of all), similar ones and a draw of the others.
TDP1 inh = inhibitors of human tyrosyl-DNA phosphodiesterase TDP1; hit rate 0.28% among 350,000; Potency, µM (doses to about 130 µM), for inactives: top-dose activity change, negative = inhibition, usual class: inhibitors; recombinant TDP1, AlphaScreen DNA substrate cleavage; further: nearly all actives have a fitted effect of over 40% in size
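Recombinant E. coli-expressed Tdp1 (1 nM) preincubated with compound 15 min at RT, then 5'-biotin/3'-phosphotyrosine-FITC DNA substrate (15 nM) added for 5 min. AlphaScreen beads (10 ug/ml) added, 10 min RT; tyrosine-FITC cleavage read as signal loss.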
PLK1 PBD inh = PLK1 (human) polo-box domain binding inhibition; Potency, µM, inactives show max response, negative = inhibition, usual class: inhibitors; hit rate 2.8% among 360,000; P53350; Plk1 PBD binding of FITC phosphopeptide, fluorescence polarization; further: series mostly up to about 57 µM; nearly all actives have a fitted effect of over 65% in size
VDR inhibitor = blocks the human vitamin D receptor. P11473. Potency, µM, for the others: max response, negative = inhibition, actives largely listed as inhibitors. hit rate 0.93% among 400,000. VDR-SRC2-3 peptide fluorescence polarization, 2 h
Target sequence (P11473 whole entry, looked up): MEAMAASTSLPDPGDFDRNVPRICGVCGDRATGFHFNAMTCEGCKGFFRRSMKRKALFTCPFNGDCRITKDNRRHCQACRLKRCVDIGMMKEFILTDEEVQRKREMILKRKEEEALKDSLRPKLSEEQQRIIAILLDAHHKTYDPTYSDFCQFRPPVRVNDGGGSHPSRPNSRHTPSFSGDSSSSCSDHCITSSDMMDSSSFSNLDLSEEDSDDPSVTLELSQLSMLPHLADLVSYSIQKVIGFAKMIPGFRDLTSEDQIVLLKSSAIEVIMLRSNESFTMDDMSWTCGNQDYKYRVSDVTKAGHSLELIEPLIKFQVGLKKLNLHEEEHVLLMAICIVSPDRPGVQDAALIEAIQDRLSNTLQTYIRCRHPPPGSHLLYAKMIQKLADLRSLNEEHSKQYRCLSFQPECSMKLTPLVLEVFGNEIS
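The screen uses fluorescence polarization to detect compounds that interfere with recruitment of the SRC2-3 coactivator peptide to VDR; plates are read after 2 h at room temperature.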
TDP1 cell CPT = DT40-hTDP1 cell growth loss with CPT | chicken DT40 Tdp1-/-;hTDP1 cells + 20 nM CPT, ATP luminescence, 48 h | Potency, µM (top dose mostly 46.2 µM), for the others: top-dose activity change, negative = growth inhibition, usual class: inhibitors | hit rate 12% among 420,000 | AID 686979; further: nearly all actives have a fitted effect of over 55% in size
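Chicken DT40 Tdp1-/- cells stably complemented with human TDP1 were seeded at 400 cells/well in medium containing 20 nM camptothecin, exposed to pin-transferred compounds, and grown at 37 °C for at least 48 hr. Viability was read as ATP luminescence.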
TDP1 cell noCPT = qHTS for Inhibitors of human tyrosyl-DNA phosphodiesterase 1 (TDP1): qHTS in cells in absence of CPT; DT40 Tdp1-/- hTDP1 cells, no CPT, ATP luminescence, 48 h; Potency, µM (series often up to 46.2 µM), for the others: top-dose activity change, negative = growth inhibition, most hits filed as inhibitors; hit rate 15% among 420,000; further: nearly all actives have a fitted effect of over 55% in size
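Compound effects on proliferation are scored in DT40 Tdp1-/-;hTDP1 cells in the absence of CPT. ATP levels (CellTiter-Glo luminescence) are recorded after a ≥48 hr, 37 °C incubation.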
GCN5L2 inh = GCN5L2 (KAT2A) acetyltransferase inhibition; Q92830; hit rate 0.21% among 390,000; Potency, µM (highest dose often 58.9 µM), for the others: at the highest dose activity change, negative = inhibition, most hits filed as inhibitors; GCN5L2 HAT assay, ThioGlo1 CoA-SH fluorescence
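ThioGlo1-coupled HAT assay: 20nM GCN5L2, 70uM acetyl-CoA, 75uM H3(1-25) peptide, pH 7.5. Fluorescence read at 340/540nm at start and after 20 min at room temperature.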
An asterisk follows results filed as active; ? = inconclusive; . = no result given; ! = a repeat was not active; [ ] = dose if it differs, or a comment. The call rests on the fitted dose curve; in most records, active means well fitted curve in the direction sought with a large enough effect; inconclusive means small, poorly fitted or top-dose-only effect, or another doubt; inactive means no such curve, though single readings can be large; an effect the other way counts as inactive or inconclusive. On the % scale 0 is the no-effect control and ±100 the full control effect; potency means the concentration at half of the fitted maximal effect.

SMILES	TDP1 inh	PLK1 PBD inh	VDR inhibitor	TDP1 cell CPT	TDP1 cell noCPT	GCN5L2 inh
Cc1nc2ccccn2c1C(=O)NN=C1CCCC1	-2.9%	-18.7%	-19.2%	-1.6%	-10.2%	0.8%
CCOC(=O)C1CCCN(c2nc3ccccc3nc2C(C#N)C(=O)OCC)C1 (centres undefined)	0.0%	-10.2%	-7.0%	?	23.1µM*	-9.6%
COc1ccc2c(c1)OC(C)CN(CCNC(=O)c1ccc(-n3cccn3)cc1)C2 (centres undefined)	.	.	.	6.1%[9.04 µM]	-19.1%	.
Cn1cnc(S(=O)(=O)N2CCC(C(=O)N3CCN(c4ccc(Cl)cc4)CC3)CC2)c1	-1.2%	.	7.1%	?	-25.1%	-1.4%
c1ccc(C(c2ccccc2)c2noc(CN3CCN(C4CCCC4)CC3)n2)cc1	0.0%	-5.2%	-21.0%	?	20.6µM*	-3.3%
S=C(Nc1ccccc1Cl)N(Cc1ccccc1)Cc1cccnc1	5.3%	-9.1%	0.5%	13.9%	16.4µM*	-11.6%
Cc1ccc(OCC(=O)NCCNC(=O)COc2ccc(C)cc2)cc1	10.1%	-2.3%	-5.2%	-13.5%	?	-2.2%
O=C1C(=C(I)I)c2ccccc2-c2ccccc21	.	4.74µM*	35.5µM*	2.59µM*	4.61µM*	.
Cc1cccn2c(=O)c3cc(C(=O)NCCN4CCOCC4)c(=N)n(CCc4ccccc4)c3nc12	3.9%	-3.7%	-6.1%	?	23.1µM*	-16.7%
Cc1noc(C)c1-c1ccc2ncnc(N(C)Cc3ccco3)c2c1	4.5%[56.1 µM]	.	?	?	11.6µM*	-6.4%
CC1Cc2ccccc2N1C(=O)CN(C)CC(=O)Nc1ccc(OC(F)(F)F)cc1 (centres undefined)	-4.1%	3.0%	-10.8%	14.6µM*	?	-7.6%
CSCC[C@H](NC(=O)OC(C)(C)C)C(=O)N1CCC(C(=O)N[C@@H](C)C(=O)NCc2ccc(F)cc2)CC1	.	-2.4%	-17.7%	-25.5%	-11.8%	-14.4%
Cc1ccc(-n2ncc3c2CC(C)(C)CC3NC(=O)CCCN2CCCCC2=O)cc1 (centres undefined)	3.6%	26.7µM*	-16.8%	?	3.5%	?
Cc1cc(C)cc(NC(=S)NCc2ccc3[nH]c4c(c3c2)CCCC4)c1	11.0%	-9.9%	-2.9%	?	16.4µM*	-6.1%
Cn1c(=O)n(Cc2ccccc2Cl)c2ccccc21	2.5%	16.8µM*	?	?	18.4µM*	23.6%
Cn1cnc([N+](=O)[O-])c1SCCO	3.6%	-24.5%	2.0%	?	-20.3%	-3.2%
C=CCN1C(=O)CSC1=Nc1ccc(O)cc1	1.6%	1.1%	-7.7%	?	16.4µM*	-17.3%
COc1cc(NC(C)CCCN)c2ncccc2c1 (centres undefined)	8.6%	-23.0%	-9.7%	?	7.18µM*!	-9.5%
COc1ccccc1OCCn1c(=O)n(C)c2ccccc21	0.0%	-0.2%	-4.1%	-9.3%	-18.4%	-5.7%
COc1ccc(OCC(O)CN2C(=O)c3ccccc3C2=O)cc1 (centres undefined)	.	-19.0%	-21.5%	0.0%	-7.4%	-10.6%
COc1cccc(CN(C)C(=O)c2ccc(N3CCCC3)c([N+](=O)[O-])c2)c1	11.8%	-9.6%	6.9%	16.4µM*	23.1µM*	-8.1%
Cc1ccc(NS(=O)(=O)c2ccc3c(c2)NC(=O)CO3)cc1C	0.7%	7.7%	5.7%	?	?	-13.8%
C[C@@H](C(=O)NCc1ccccc1)[C@@H]1C[C@@]1(C)[C@@H](NC(=O)OCc1ccccc1)c1ccccc1	-3.9%	2.5%	1.1%	16.4µM*	?	-8.7%
CC(C)C[C@H]1CN=C(Nc2ccccc2)N1CCC1CCCCC1	.	0.7%	5.8%	?	16.4µM*	-2.6%
CCOc1ccc(Sc2cc(C(=O)NCCCOC)c3ccccc3n2)cc1	2.6%	.	9.9%	20.6µM*	16.4µM*	-14.5%
SMILES	TDP1 inh	PLK1 PBD inh	VDR inhibitor	TDP1 cell CPT	TDP1 cell noCPT	GCN5L2 inh
O=C(O)C1C2CCC(C2)C1C(=O)Nc1cccc([N+](=O)[O-])c1 (centres undefined)	.	-3.1%	4.1%	7.1%	-0.8%	6.3%
COc1cccc(-c2cn3c(n2)sc2cc(C(=O)NC4CCCCC4)ccc23)c1	1.3%	.	4.4%	?	?	-10.8%
CN(C)c1ccc(N2[C@@H](CC(=O)O)c3cc(C(F)(F)F)ccc3S2(=O)=O)cc1	.	-3.7%	16.4%	?	?	.
CCOC(=O)N1CCN(C(=O)CSc2nnc(-c3ccc(Cl)s3)o2)CC1	-2.1%	.	.	.	.	-6.2%
CCOC(=O)c1cc(C)n(CC2CCC(C(=O)Nc3cccc(C(C)=O)c3)CC2)c1C (centres undefined)	2.8%	.	-7.7%	23.1µM*	25.9µM*	-3.5%
Cc1ccccc1OCC(=O)Nc1ccccc1OCc1cc(=O)n2ccccc2n1	2.7%	.	17.1%	-9.4%	-4.8%	2.3%
CC1CCN(CCNC(=O)C2CCCN(S(=O)(=O)c3cccc4nsnc34)C2)CC1 (centres undefined)	3.6%	-5.3%	-14.9%	11.1%	0.7%	-7.7%
CCC/C(O)=C1\C(=O)CC(C)(C)CC1=Nc1ccccc1O	1.2%	13.4µM*	79.4µM*	?	?	2.1%
Cc1ccc(-n2c3c(cc(-c4nc(-c5ccc(Cl)cc5)cs4)c2=O)C(=O)CC(C)(C)C3)cc1	-2.7%	.	-9.1%	-10.9%	-4.4%	-4.4%
COc1ccc(C(=O)N/N=C/c2c[nH]c3ccccc23)cc1	-0.7%	-6.8%	-28.0%	0.4%	2.0%	-20.2%
Cc1ccc(-n2ncc3c2CC(C)(C)CC3NC(=O)CCc2cccnc2)cc1 (centres undefined)	2.2%	-3.2%	7.9%	23.1µM*	16.4µM*	1.0%
O=C(CSc1nnc(SCc2ccc(Cl)cc2)s1)N/N=C/c1c(Cl)cccc1Cl	2.7%	7.4%	-5.9%	?	25.9µM*	-2.0%
COC(=O)c1ccc(Oc2nc(Nc3ccc(C)c(C)c3)nc(N(C)C)n2)cc1	2.6%	-10.2%	14.4%	11.2µM*	17.8µM*	-8.9%
Cc1cccc(CS(=O)(=O)c2nnc([C@H](Cc3ccccc3)NC(=O)OC(C)(C)C)o2)c1	2.0%	2.67µM*	?	1.3µM*	1.46µM*	-8.6%

Assay outcomes deposited in PubChem BioAssay by National Center for Advancing Translational Sciences (NCATS).
